Experimental data taken from PubChem BioAssay (NCI).
Compounds without any hit were thinned out: in the full panel of roughly 83,000, 20% have a hit.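 48-hour exposure, single concentration, 96-well plates; percent growth endpoint where 0 means no net growth. Active: below 10.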 Values without a mark were called inactive. Active and inactive are the calls of the source.

Columns and labels:
Test in all cases: NCI-60 one-dose screen, 48 h (100 = growth as untreated, 0 = no growth, -100 = all killed)
Conditions in all cases: 10 µM unless noted
[1] = test system: EKVX NSCLC
[2] = test system: SN12C renal
[3] = test system: UO-31 renal
[4] = test system: TK-10 renal
[5] = test system: ACHN renal
[6] = test system: CAKI-1 renal
[7] = test system: A498 renal
[8] = test system: CCRF-CEM leukemia
[9] = test system: MOLT-4 leukemia

SMILES	growth [1]	growth [2]	growth [3]	growth [4]	growth [5]	growth [6]	growth [7]	growth [8]	growth [9]
O=C1/C(=C/c2ccc([N+](=O)[O-])cc2)COc2ccc(O)cc21	92.3%	76.8%	53.7%	92.7%	82.7%	63.6%	99.5%	3.96% (active)	39.3%
COc1cccc(/C=C2\COc3ccc(O)c(O)c3C2=O)c1	60.2%	-54.3% (active)	-93.3% (active)	21.5%	-79.2% (active)	0.272% (active)	111%	3.04% (active)	
N#C/C(=C\c1c(-c2ccccc2)[nH]c2ccccc12)C(N)=O	83.7%	94.2%	93.4%	124%	88.8%	63.2%	73.7%	66.1%	61.6%
Cc1sc2nc(NCCc3c[nH]c4ccc(Cl)cc34)[nH]c(=O)c2c1C	41.7%	51.7%	18.6%	63.9%	42.9%	12%	69.4%	33.9%	38.7%
CCSC(SCC)c1ccc(Cl)cc1	106%	99.7%	92.5%	116%	107%	82.9%	93.4%	108%	110%
CC(C)C1=NOC(=O)C1=Cc1cn(-c2ccccc2)nc1-c1ccc(F)cc1	97.2%	62.8%	74.2%	75.2%	71.4%	62.2%	82.2%	10.7%	17.8%
CCOC(=O)c1c(C(=O)c2cn(C)c3ccc(Br)cc23)c(-c2cn(C)c3ccc(Br)cc23)n(NC(=O)OC(C)(C)C)c1C	80.5% [100 µM]	92% [100 µM]	58.7% [100 µM]	69.2% [100 µM]	78.9% [100 µM]	43.9% [100 µM]	87.2% [100 µM]	102% [100 µM]	
CN(C)c1ccc(-c2c(C#N)c(N)nn2C(=O)c2ccc(NC(=O)c3ccccn3)cc2)cc1	91.6%	101%	80.7%	110%	87.2%	77.3%	96.6%	51.5%	
COc1cc(/C=C/C(=O)c2ccc(F)cc2)ccc1OCCCCOc1ccc(/C=C/C(=O)c2c(C)nc3ccccc3c2C)cc1OC	133%	115%	86.8%	114%		80.6%	113%	80.5%	67%
Nc1nc(-c2ccc(Cl)cc2)nc2c1sc(=S)n2-c1ccccc1	40.7%	53.2%	-38.4% (active)	14.1%	-4.93% (active)	42.3%	26.3%	85.4%	82.8%
O=C(Nc1ccc(Oc2cccc(Cl)c2)c(Cl)c1)c1cnccn1	53.2%	44.4%	37.3%	56.4%	40%	21.6%	50.2%	16.6%	26.2%
CC1CCN(S(=O)(=O)c2ccc(S(=O)(=O)N3CCCC(c4nc5c(nnn5Cc5cccc(Cl)c5)c(=O)[nH]4)C3)cc2)CC1 (stereo not drawn)	69.1%	47.3%	43.1%	71.5%		22.2%	38%	15.2%	19.2%
CCCCCN1C(=O)/C(=c2\sc3n(c2=O)C2C(NN=3)N(CC)C(=O)N2CC)c2ccccc21 (stereo not drawn)	26.3%	-50.5% (active)	-40.8% (active)	19.9%	2.83% (active)	7.55% (active)	-27.8% (active)	-15.6% (active)	4.79% (active)
CCN(CC)CCCCCNc1cc(OC(=O)c2ccc(Cl)cc2)cc2cccnc12	104%	96.8%	94.7%	106%	106%	106%	95.6%	108%	72.6%
CC1OC(n2c3ccccc3c3c4c(c5c6ccccc6[nH]c5c32)C(=O)N(CCN2CCCC2)C4=O)CC(O)C1O (stereo not drawn)	57%	42%	44.5%	68.9%	16.6%	20.1%	55.5%	27.2%	11.3%
O=C1/C(=C/c2cn(-c3ccccc3)nc2-c2ccccc2)SC(=S)N1C1CCCCC1	97.4%	92.9%	94.2%	117%	102%	85.2%	66.9%	107%	108%
COc1cc2c(cc1OCCCN1CCN(CCCOc3cc4c(cc3OC)C(=O)N3CC(F)(F)C[C@H]3C=N4)CC1)N=C[C@@H]1CC(F)(F)CN1C2=O	197%	54.7%	82.4%	115%	78.3%	35%	86.1%	-28.2% (active)	26.9%
O=C1C(Cl)=C(NCCCCCCNC2=C(Cl)C(=O)c3ccccc3C2=O)C(=O)c2ccccc21	91.9%	83.6%	83.9%	109%	104%	97.8%	72.9%	97.3%	82.4%
CN(C)CC1CCC(CN(C)C)C1=O (stereo not drawn)	133%	106%	85.4%	92.1%	110%	108%	103%	27.9%	64.4%
C=CCc1c(O)c(C(=O)/C=C/c2ccccc2)c(OC)c2ccoc12	64.6%	57%	50.9%	38.8%	51.7%	13.1%	-10.9% (active)	21.3%	15.3%
OCCn1cc(-c2nc(-c3c[nH]c4ncccc34)cs2)c2cc(F)ccc21	37.2%	80.3%	39.4%	62.1%	65.8%	70.7%	23%	56%	54.5%
COc1ccc(-c2ccc(-c3ccc(C(=N)N)cc3)s2)cc1Cl	68.3%	-69.1% (active)	-47.6% (active)	111%	-98.7% (active)	-88.2% (active)	90.3%	-41.3% (active)	-50.1% (active)
C/C(Cc1ccc(Cl)cc1)=C(\c1ccc(O)cc1)c1ccc(Cl)cc1	83.9%	95.1%	85.1%	95.3%	99.5%	84.7%	116%	92.2%	
O=C(OC(CO)C(=O)NC12CC3CC(CC(C3)C1)C2)c1ccc(Cl)cc1 (stereo not drawn)	96.9%	109%	88.7%	102%	100%	99.4%	103%	88.8%	98.7%
CC(=O)N1N=C(c2ccc(Nc3nc(Nc4ccccc4)nc(Nc4ccccc4)n3)cc2)CC1c1ccccc1 (stereo not drawn)	79.7%	99.6%	73.5%	87.7%		90.2%	82.4%	68.2%	
O=C(Nc1ccc(Oc2cccc(F)c2)c(Cl)c1)c1cccnc1	49.6%	36.4%	39.7%	59.9%	35.2%	32.5%	4.16% (active)	24%	40.2%
C#CCOc1cccc(Nc2ncnc3cc(NC(=O)C=C)ccc23)c1	32.5%	13.2%	16.8%	-12.6% (active)	17.2%	16%	26.8%	2.9% (active)	7.88% (active)
N#Cc1ccc(O)c(C2=NCC(c3ccccc3)O2)c1 (stereo not drawn)	37.1%	41.7%	20.1%	52.2%	40.5%	8.26% (active)	63.5%	28.1%	18.7%
Cc1c(-c2ccc(O)cc2)n(Cc2ccc(OCCN3CCCCCC3)cc2)c2ccc(O)cc12	75.2%	81%	52.6%	78%	91.9%	50.6%	53.7%	57.5%	39.8%
